Measured values from PubChem BioAssay (NCI).
About 83,000 compounds went through this panel and 20% of them were active in at least one assay; those are over-represented in the sample as a whole.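 Negative percent growth values reflect cell death: -40 means 40% of the cells present at the start died, and -100 means all died.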 Active and inactive are the calls of the source. The calls were made as follows: active = growth percent below 10; inactive = the rest.

Columns and labels:
Assay in all cases: NCI-60 one-dose screen, 48 h (100 = growth as untreated, 0 = no growth, -100 = all killed)
Conditions in all cases: 10 µM unless noted
HCT-15 colon = tested on: HCT-15 colon
HT29 colon = tested on: HT29 colon
SNB-75 CNS = tested on: SNB-75 CNS
SNB-19 CNS = tested on: SNB-19 CNS
U251 CNS = tested on: U251 CNS
PC-3 prostate = tested on: PC-3 prostate
SK-MEL-5 melanoma = tested on: SK-MEL-5 melanoma
UACC-62 melanoma = tested on: UACC-62 melanoma
LOX IMVI melanoma = tested on: LOX IMVI melanoma
SK-MEL-28 melanoma = tested on: SK-MEL-28 melanoma

Measured: growth

CN1CCN(c2ccc(Nc3nc(NCCCNS(=O)(=O)c4cccc5ccccc45)c4sccc4n3)cc2)CC1
active: HCT-15 colon -32.8% | HT29 colon -62.1% | SNB-75 CNS -36.9% | U251 CNS -74.4% | SK-MEL-5 melanoma -95.3% | UACC-62 melanoma -61% | LOX IMVI melanoma -85.2% | SK-MEL-28 melanoma -80.9%
inactive: SNB-19 CNS 35.7% | PC-3 prostate 29.1%

COc1cc(-c2nc(-c3ccccc3)[nH]c2-c2ccnc(NCCCNS(=O)(=O)c3cccc(F)c3)n2)ccc1F
inactive: HCT-15 colon 72.7% | HT29 colon 83.2% | SNB-75 CNS 112% | SNB-19 CNS 107% | U251 CNS 95.9% | PC-3 prostate 62.9% | SK-MEL-5 melanoma 92% | UACC-62 melanoma 99.8% | LOX IMVI melanoma 86.2% | SK-MEL-28 melanoma 100%

CCOC(=O)c1c(NC(=O)c2cccc(C(F)(F)F)c2)sc2c3c(ccc12)OCN(C)C3
inactive: SNB-75 CNS 83.6% | SNB-19 CNS 49.6% | SK-MEL-5 melanoma 68.6% | UACC-62 melanoma 25.6%
active: HCT-15 colon -70.9% | HT29 colon -11.8% | U251 CNS -79.4% | PC-3 prostate -42.5% | LOX IMVI melanoma -94.7% | SK-MEL-28 melanoma 9.77%

CCN1CCN(c2ccc(NC(=O)Nc3ccc4c(ccn4-c4ccnc(C(=O)NC)c4)c3)cc2C(F)(F)F)CC1
active: HCT-15 colon 9.57% | HT29 colon -44.5% | LOX IMVI melanoma -87.7% | SK-MEL-28 melanoma -81%
inactive: SNB-75 CNS 43.7% | SNB-19 CNS 81% | U251 CNS 44.7% | PC-3 prostate 52.6% | SK-MEL-5 melanoma 67.4% | UACC-62 melanoma 92.8%

O=C(CSc1nc2ccccc2c(=O)n1-c1ccc(Cl)cc1)N/N=C/c1ccc(Oc2ccc(Cl)cc2)cc1
active: HT29 colon 1.76% | U251 CNS -20.5% | PC-3 prostate 0.803% | UACC-62 melanoma 0.427% | LOX IMVI melanoma -56.3% | SK-MEL-28 melanoma 3.17%
inactive: HCT-15 colon 10.4% | SNB-75 CNS 57.9% | SNB-19 CNS 28.5% | SK-MEL-5 melanoma 10.9%

CC1=C(SCC(=O)OCCCCCC(C)C)C(=O)c2ccccc2C1=O
inactive: HCT-15 colon 89.3% | HT29 colon 106% | SNB-75 CNS 91.1% | SNB-19 CNS 91.1% | U251 CNS 92% | PC-3 prostate 68.8% | SK-MEL-5 melanoma 91.8% | UACC-62 melanoma 86.2% | LOX IMVI melanoma 93.2% | SK-MEL-28 melanoma 110%

COc1ccc(-c2c(C(N)=O)c(N)n(Cc3nc4ccccc4[nH]3)c(=O)c2C#N)c(OC)c1
inactive: HCT-15 colon 98.4% | HT29 colon 113% | SNB-75 CNS 88.3% | SNB-19 CNS 98.7% | U251 CNS 97.2% | PC-3 prostate 97.4% | SK-MEL-5 melanoma 97.3% | UACC-62 melanoma 91.6% | LOX IMVI melanoma 96.4% | SK-MEL-28 melanoma 109%

Cc1ccc2c(n1)C(=O)C(Cl)=C(Nc1cccc(C(F)(F)F)c1)C2=O
active: HCT-15 colon -61.1% | LOX IMVI melanoma -61.8%
inactive: HT29 colon 105% | SNB-75 CNS 109% | SNB-19 CNS 101% | U251 CNS 95.7% | PC-3 prostate 69.6% | SK-MEL-5 melanoma 96.9% | UACC-62 melanoma 97.6% | SK-MEL-28 melanoma 78.5%

CC(=O)C1=C(C)NC(NNc2ccccc2)=NC1c1ccc([N+](=O)[O-])cc1 (stereo not given)
inactive: HCT-15 colon 67.9% | HT29 colon 96.5% | SNB-75 CNS 102% | SNB-19 CNS 87.8% | U251 CNS 93.1% | PC-3 prostate 79.3% | SK-MEL-5 melanoma 98.7% | UACC-62 melanoma 52.8% | LOX IMVI melanoma 77.1% | SK-MEL-28 melanoma 102%

CC(C)(C)Nc1nc2c(OCCc3ccccc3)cccn2c1-c1ccc([N+](=O)[O-])cc1
inactive: HCT-15 colon 15.8% | HT29 colon 52.3% | SNB-75 CNS 88.1% | SNB-19 CNS 78.4% | U251 CNS 62.6% | PC-3 prostate 49.1% | SK-MEL-5 melanoma 74.8% | UACC-62 melanoma 57.5% | LOX IMVI melanoma 54.7% | SK-MEL-28 melanoma 76.2%

COc1ccc(C(=O)c2c(N)c(C#N)cn2-c2ccc(Cl)cc2Cl)cc1
inactive: HCT-15 colon 99.3% | HT29 colon 98.5% | SNB-75 CNS 91% | SNB-19 CNS 93.1% | U251 CNS 99.2% | PC-3 prostate 95.7% | SK-MEL-5 melanoma 98.7% | UACC-62 melanoma 89.6% | LOX IMVI melanoma 84% | SK-MEL-28 melanoma 97.9%

Brc1ccc(-c2cc(-c3ccc4c(c3)OC=CO4)n[nH]2)s1
inactive: HCT-15 colon 61.9% | HT29 colon 74.1% | SNB-75 CNS 74% | SNB-19 CNS 91.7% | U251 CNS 88.8% | PC-3 prostate 101% | SK-MEL-5 melanoma 89.4% | UACC-62 melanoma 83.2% | LOX IMVI melanoma 89.9% | SK-MEL-28 melanoma 91.6%

O=C(Nc1ccc(N=Cc2c(O)[nH]c3ccccc23)cc1)Nc1ccc(S(=O)(=O)Nc2ncccn2)cc1
inactive: HCT-15 colon 97.4% | HT29 colon 104% | SNB-75 CNS 99% | SNB-19 CNS 101% | U251 CNS 103% | PC-3 prostate 94.1% | SK-MEL-5 melanoma 100% | UACC-62 melanoma 103% | LOX IMVI melanoma 101% | SK-MEL-28 melanoma 120%

CS(=O)(=O)c1ccc(/C(=N/N=C(N)N)c2ccc(Cl)cc2)cc1
inactive: HCT-15 colon 81.6% | HT29 colon 92.9% | SNB-75 CNS 72.8% | SNB-19 CNS 90.3% | U251 CNS 92.8% | PC-3 prostate 76.5% | SK-MEL-5 melanoma 92.2% | UACC-62 melanoma 80.8% | LOX IMVI melanoma 79.7% | SK-MEL-28 melanoma 95.1%

C/C(=C(/C)C1CC1CCNC1CCC(NC(=O)OC(C)(C)C)CC1)c1ccccc1 (stereo not given)
inactive: HCT-15 colon 42.6% | HT29 colon 11.9% | SNB-75 CNS 60.1% | SNB-19 CNS 91.3% | U251 CNS 61.3% | PC-3 prostate 63.8% | SK-MEL-5 melanoma 45.7% | UACC-62 melanoma 83.1% | LOX IMVI melanoma 10.2% | SK-MEL-28 melanoma 35.5%

NC1C2CCC1CN(c1cnc(C(=O)Nc3cc(F)cc4cccnc34)cn1)C2 (stereo not given)
active: HCT-15 colon 6.16%
inactive: HT29 colon 22.7% | SNB-75 CNS 46.4% | SNB-19 CNS 69.7% | U251 CNS 60.1% | PC-3 prostate 61.4% | SK-MEL-5 melanoma 93.2% | UACC-62 melanoma 78.9% | LOX IMVI melanoma 26.3% | SK-MEL-28 melanoma 63.5%

NS(=O)(=O)c1ccc(CCn2c(-c3ccc(C(=O)O)cc3)nc(-c3ccccc3)c2-c2ccccc2)cc1
inactive: HCT-15 colon 94.5% | HT29 colon 106% | SNB-75 CNS 86.1% | SNB-19 CNS 102% | U251 CNS 110% | PC-3 prostate 93.5% | SK-MEL-5 melanoma 99.1% | UACC-62 melanoma 94.2% | LOX IMVI melanoma 102% | SK-MEL-28 melanoma 102%

Cc1ccc(-c2csc(N/N=C/c3cccs3)n2)cc1
inactive: HCT-15 colon 59.1% | HT29 colon 99.4% | SNB-75 CNS 81.9% | SNB-19 CNS 101% | U251 CNS 85.8% | PC-3 prostate 68.2% | SK-MEL-5 melanoma 72.8% | UACC-62 melanoma 88.9% | LOX IMVI melanoma 94.5% | SK-MEL-28 melanoma 102%

CN(C)CC(=O)Nc1nc(-c2cccc(NS(=O)(=O)c3cccc4c(N(C)C)cccc34)c2)cs1
inactive: HCT-15 colon 75.8% | HT29 colon 94.3% | SNB-75 CNS 95.6% | SNB-19 CNS 88.8% | U251 CNS 83.4% | PC-3 prostate 72% | SK-MEL-5 melanoma 63.4% | UACC-62 melanoma 72.5% | LOX IMVI melanoma 95.3% | SK-MEL-28 melanoma 104%

CN1CCN(Cc2ccc(/C=N/Nc3ccnc4cc(Cl)ccc34)cc2)CC1
inactive: HCT-15 colon 38.2% | HT29 colon 42.5% | SNB-75 CNS 99% | SNB-19 CNS 98.2% | U251 CNS 84.6% | PC-3 prostate 75.8% | SK-MEL-5 melanoma 94.3% | UACC-62 melanoma 104% | LOX IMVI melanoma 15.3% | SK-MEL-28 melanoma 98%
